High-throughput results: PubChem BioAssay, Broad Institute
CD40 NFkB inh – CD40 pathway inhibition in BL2 cells; 83,000 tested, 0.94% active; inhibition, % at 10 µM; AID 1053188; BL2 NF-kB luciferase reporter, CD40L-induced, 4 h;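 active means mean inhibition of at least 50% with a set share of replicates also reaching that level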;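 further: 0% = neutral control wells and 100% = IKK inhibitor VII at 50 µM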
Numbers without * were called inactive; ! = not active in a repeat; [ ] = remark or other dose. Shown is part of a subset that was picked to be rich in hits.

SMILES	CD40 NFkB inh
CN(Cc1ccco1)S(=O)(=O)c1ccc(CN2C(=O)c3cccnc3C2=O)s1	9
CC(=O)Nc1ccc(C=CC=Cc2cccc([N+](=O)[O-])c2)cc1	-22
O=C(Nc1ccccc1)N1C[C@@H]2N[C@H](C1)[C@@H]2c1ccc(/C=C/c2ccccc2)cc1	-12
CC(C)(C)OC(=O)COc1cc(OCC(=O)OC(C)(C)C)c2c(=O)cc(-c3ccccc3)oc2c1	57*!
Cc1ccc(C(=O)Nc2cc(Cl)ccc2OC(=O)c2ccc(C)cc2)cc1	-49
Cc1cc(C)c(C#N)c(SCC(O)COc2ccc(Br)cc2)n1 (centres undefined)	11
CCN(CC(=O)Nc1c(F)cccc1F)C(=O)/C=C/c1ccc2ccccc2n1	-9
O=C(COC(=O)CCCOc1ccccc1)NC1CCS(=O)(=O)C1 (centres undefined)	9
CC(C)(C)[S@@](=O)N1Cc2cc(C(=O)NCC(F)(F)F)nc(-c3cccc(-c4cccc(F)c4)c3)c2[C@H]1CCO	-13[25 µM]
Cc1csc(N(C(=O)c2cccc(S(=O)(=O)N3CCCC3)c2)c2ccccc2)n1	20
COc1ccc2c3c(n(C)c2c1)[C@@H](CO)N(C(=O)Nc1ccc(F)cc1)CC31CCN(C(=O)c2ccc3c(c2)OCO3)CC1	30[25 µM]
Cc1ccc(CCN2CC(C(=O)NCc3cccnc3)CC2=O)cc1 (centres undefined)	7
C[C@@H]1CN([C@H](C)CO)C(=O)c2ccccc2-c2ccccc2CO[C@H]1CN(C)C(=O)[C@H]1CCCN1C	-6[25 µM]
COc1ccccc1C#Cc1ccc([C@@H]2[C@@H](C#N)N(C(=O)C3CCCCC3)[C@@H]2CO)cc1	-1
COc1cccc(S(=O)(=O)N2[C@@H]3CNC[C@H]2C3c2ccc(/C=C/c3ccccc3)cc2)c1 (some centres undefined)	-4[25 µM]
c1ccc(CCNc2nc(-c3ccccn3)nc3ccccc23)cc1	43*
O=[N+]([O-])c1ccc2c(c1)c(-c1ccccc1)nc1nncn12	1
Cc1c(C(=O)OCCOc2ccccc2)[nH]c2c1C(=O)CCC2	66*
O=C(Cc1ccccc1)c1c[nH]c(C(=O)NCc2ccncc2)c1	-5
COc1ccc2[nH]c(O)c(NC(C)=O)c2c1	7
CCC1(C)Cc2ccccc2-c2nc(NCCCO)n(C)c(=O)c21 (centres undefined)	14
C[C@@H]1CCCCO[C@@H](CN(C)C(=O)C2CCCCC2)[C@@H](C)CN([C@H](C)CO)C(=O)c2cc(NS(=O)(=O)c3ccccc3)ccc2O1	67*[25 µM]
COc1ccc(Cl)cc1N(C(C)C(=O)O)S(C)(=O)=O (centres undefined)	-1
Cc1noc(C)c1NC(=O)Nc1ccc2c(c1)C(=O)N(C)[C@@H]1CC[C@@H](CC(=O)N[C@H]3CCN(Cc4ccccc4)C3)O[C@H]1CO2	-2[25 µM]
COc1ccc2c3c(n(C)c2c1)[C@H](CO)N(C(=O)Nc1ccc(F)cc1)CC31CN(C(=O)Cc2ccncc2)C1	12[25 µM]
SMILES	CD40 NFkB inh
Oc1ccc(CN2CCCc3ccccc32)c2cccnc12	11
CCOC(=O)C1=C(COC(=O)c2ccccc2OC)NC(=O)NC1C (centres undefined)	-5
C[C@H]1CCCCO[C@@H](CN(C)C(=O)C2CCCCC2)[C@@H](C)CN([C@@H](C)CO)C(=O)c2cc(NS(=O)(=O)c3ccccc3)ccc2O1	10[25 µM]
CC(C)(C)NC(=O)COC(=O)c1ccc(Cl)c(S(N)(=O)=O)c1	-13
O=C(Cn1cnc2ccccc2c1=O)c1ccc2c(c1)OCCO2	-58
O=C(c1cccc(C(F)(F)F)c1)C1CCCN(C(=O)CN2CCCC2=O)C1 (centres undefined)	-1
COC(=O)c1ccc(COC(=O)c2cccn2C)o1	-27
C[C@H]1CN([C@@H](C)CO)C(=O)c2c(c3ccccc3n2C)-c2ccccc2CO[C@H]1CN(C)S(=O)(=O)c1ccc([N+](=O)[O-])cc1	73*[25 µM]
CC(=O)Nc1ccc(Sc2ccc([N+](=O)[O-])o2)cc1	86*
Cc1[nH]c2ccccc2c1C(O)c1ccncc1 (centres undefined)	10
N#Cc1cccc(-c2ccc([C@@H]3[C@@H]4CN(S(=O)(=O)c5ccc(-c6ccccc6)cc5)C[C@H]3N4)cc2)c1	61*
Cc1cccc(-c2ccc(C3[C@@H]4CN(C(=O)C5CCC5)C[C@H]3N4)cc2)c1 (some centres undefined)	14
C[C@H](CO)N1C[C@H](C)[C@H](CN(C)CC2CCCCC2)Oc2ccc(NC(=O)Nc3ccc(C(F)(F)F)cc3)cc2C1=O	69*
S=C(NCc1ccc(Cl)cc1)N1CCN(c2ccccn2)CC1	6
O=C(Nc1ccc(F)cc1)c1nn(-c2ccccc2)c(=O)cc1Cl	85*
O=C(NCC(=O)N1CCN(c2ccccc2F)CC1)c1ccco1	-2
CC(=O)Oc1ccccc1C(=O)C=Cc1cccc([N+](=O)[O-])c1	89*
CC(C)CN(C[C@H]1N[C@H](CO)[C@@H]1c1ccccc1)C(=O)C1CCCCC1	1[25 µM]
CN1C(=O)c2cc(NC(=O)C3CCOCC3)ccc2OC[C@@H]2O[C@H](CC(=O)NCc3ccccc3F)CC[C@@H]21	3[25 µM]
CO[C@@H]1CN(C)C(=O)c2cc(NC(=O)C3CCC3)ccc2OC[C@H](C)N(Cc2cccnc2)C[C@H]1C	-5
CCOc1ccc(NC(=O)CN(C)C(=O)c2sccc2-c2ccccc2)cc1OCC	8
CC(=NNC(=S)N1CCN(c2ccccn2)CC1)c1nccs1	78*
O=C(N1CCN(CCO)CC1)N1c2ccccc2CCc2ccccc21	3
O=C(NCCc1c[nH]c2ccccc12)C1CCCN(S(=O)(=O)c2ccccc2)C1 (centres undefined)	19
CC1CCN(C(=O)Cn2c(=O)n(Cc3ccc4c(c3)OCO4)c(=O)c3ccccc32)CC1	9
COc1cccc(-c2ccc3c(c2)O[C@H](CN(C)Cc2cccnc2)[C@@H](C)CN([C@@H](C)CO)S3(=O)=O)c1	14[25 µM]
Cc1ccc(Cn2c(C)c3cnn(CC(=O)NC4CCCC4)c(=O)c3c2C)cc1	-11
O=C(CCn1cnc2ccccc2c1=O)Nc1ccc(S(=O)(=O)N2CCCCC2)cc1	3
Nc1nc(N)c2cc(Sc3ccc(Cl)cc3)ccc2n1	0
